According to PubChem BioAssay AID624330 (Southern Research Specialized Biocontainment Screening …, 2012):
The whole screen tested about 340,000 compounds, of which about 2,100 (0.62%) were called active.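 Rule for the calls: active = first-screen hits whose inhibition reached a set limit at any dose in the follow-up dose series; inconclusive = inhibition above the set first-screen limit but never retested; inactive = the rest.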 These entries were drawn from the full list. Measured potencies and affinities stand elsewhere.

What follows are molecules tested against Rac GTPase-activating protein 1 (Homo sapiens) (UniProt Q9H0H5) (assay: blockers of MgcRacGAP-driven Rac1 GTP hydrolysis – biochemical, ADP Hunter fluorescence, primary and confirmatory, confirmation (AID 624330;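 note: fluorescence reports GDP produced by GAP-driven GTP hydrolysis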)). Settings: MgcRacGAP-stimulated Rac1 GTP hydrolysis, at 30 µM, hits give high values, GST-tagged Rac1 F28L mutant substrate.
Rac GTPase-activating protein 1 (Homo sapiens), sequence (Q9H0H5 whole entry, looked up): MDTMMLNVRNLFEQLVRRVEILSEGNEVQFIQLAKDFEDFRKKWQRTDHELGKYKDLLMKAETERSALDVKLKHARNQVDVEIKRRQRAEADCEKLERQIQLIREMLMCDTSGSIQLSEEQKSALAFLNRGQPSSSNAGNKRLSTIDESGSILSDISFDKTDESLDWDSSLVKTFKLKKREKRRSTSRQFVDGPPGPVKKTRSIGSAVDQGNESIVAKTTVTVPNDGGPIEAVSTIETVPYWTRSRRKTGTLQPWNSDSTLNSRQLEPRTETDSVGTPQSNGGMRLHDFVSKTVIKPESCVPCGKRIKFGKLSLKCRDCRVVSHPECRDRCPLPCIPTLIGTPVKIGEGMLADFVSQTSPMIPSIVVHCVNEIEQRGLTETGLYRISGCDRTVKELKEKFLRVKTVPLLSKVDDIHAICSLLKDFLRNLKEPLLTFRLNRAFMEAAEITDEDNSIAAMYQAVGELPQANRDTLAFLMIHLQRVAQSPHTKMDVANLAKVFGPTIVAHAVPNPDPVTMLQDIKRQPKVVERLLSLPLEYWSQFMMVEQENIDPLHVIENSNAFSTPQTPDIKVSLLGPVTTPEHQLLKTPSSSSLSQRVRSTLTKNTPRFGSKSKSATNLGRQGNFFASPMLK

inhibition, inactive:
COc1ccc(N2CCN(C(=O)CCCn3c(=O)[nH]c4cc(Cl)ccc4c3=O)CC2)cc1 12.7%
Cc1nnc(SCc2ccc(Cl)c(Cl)c2)s1 5.65%
CCc1noc(C)c1C(=O)NNC(=O)c1ccc(Br)cc1 5.66%
CCOC(=O)/C(C#N)=C\c1ccc(OC)c(OC)c1 8.76%
CCOC(=O)/C(C#N)=C/c1ccc(OC)c(OC)c1 5.15%
N#C/C(=C\c1cccc(O)c1)C(=O)Nc1ccc2c(c1)OCCO2 7.83%
COCCNC(=O)/C(C#N)=C/c1ccc2c(c1)OCO2 0.46%
N#C/C(=C\c1ccc2c(c1)OCCO2)C(=O)Nc1ccc(C(=O)O)cc1 8.32%
COc1cc(/C=C(\C#N)C(=O)Nc2ccccn2)ccc1O 14.9%
Cc1cc(C)c(OCCOCCN(C)C)c(Br)c1 12.7%
CC(C)(C)[C@@H]1C=C(C(N)=O)O[C@H](OCCCCO)C1 4.43%
CN(C(=O)CN1C(=O)NC(C)(c2cccc(Br)c2)C1=O)C1CCCCC1 (stereo not drawn) 6.93%
COc1ccc2nc(SCCOC(=O)Nc3ccc(Cl)cc3)nc(C)c2c1 9.72%
CC1=C(C(=O)NC2CC(C)(C)Cc3c2cnn3-c2cccc(F)c2)OCCO1 (stereo not drawn) -2.86%
CCC(C(=O)Nc1cc(C)nn1-c1nc(C)cc(C)n1)c1ccccc1 (stereo not drawn) 13.7%
COc1cccc(/C=C2/C(=O)NN(c3ccc(Br)cc3)C2=O)c1O 13.4%
O=C1NN(c2cccc(Br)c2)C(=O)/C1=C\c1ccc(O)cc1 14.5%
O=C1NN(c2ccccc2)C(=O)C1=Cc1ccccc1 13.7%
O=C1NN(c2ccccc2)C(=O)/C1=C\c1ccccc1 21.7%
CCC1CCCCN1C(=O)CCS(=O)(=O)c1ccc2c(c1)CCN2C(C)=O (stereo not drawn) 8.33%
CCOc1ccc(N(CC(=O)Nc2ccccc2OC)S(C)(=O)=O)cc1 9.6%
C/C(=N\NC(=O)OC(C)(C)C)c1ccccc1Br -4.8%
CCCc1cc(=O)[nH]c(SCC(=O)N2CCCCCC2)n1 2.49%
COc1ccc(N2CCN(C(=O)CCS(=O)(=O)c3cccc4nsnc34)CC2)cc1 28%
Cn1nnnc1SCC(=O)Nc1cc(S(=O)(=O)N2CCCC2)ccc1Cl 4.66%
CC(/C=N/n1cnnc1)=C\c1ccccc1 3.71%
CC(/C=N/n1c(-c2ccccc2)n[nH]c1=S)=C\c1ccco1 24.1%
CC(=C/c1ccccc1)/C=N/n1cnnc1 -1.27%
CC(=C/c1ccccc1)/C=N/n1c(C)n[nH]c1=S 15.2%
CC(=O)Nc1ccc(S(=O)(=O)NNC(=O)c2cccc([N+](=O)[O-])c2)cc1 5.98%
COc1ccccc1NC(=O)CCC(=O)c1ccc(-c2ccccc2)cc1 -5.2%
CCc1ccc(NC(=O)C(=O)NCCOc2ccccc2Cl)cc1 -2.71%
Cc1ccccc1C(=O)c1cccn1CC(=O)NC1CCCC(C)C1C (stereo not drawn) -36.1%
NC(=O)C1(N2CCCCC2)CCN(Cc2ccc(Br)cc2)CC1 -3.42%
CC1CCN(CCOCCOc2ccc(Br)cc2Cl)CC1 5.16%
Clc1cc(Br)ccc1OCCN1CCOCC1 24.7%
Cc1cc(C)c(OCCOCCN2CCN(C)CC2)c(Cl)c1 22.7%
Cc1ccc(OCCOCCN2CCCC2)c(Br)c1 31.4%
Cc1cc(Cl)c(OCCOCCN2CCC(C)CC2)c(Br)c1 21.9%
CC(C)(C)c1ccccc1OCCOCCN1CCCCCC1 -5.46%
Cc1ccc(C(C)(C)C)c(OCCOCCN2CCCC2)c1 24.1%
CC1CCCN(CCOCCOc2ccc(Br)cc2Cl)C1 (stereo not drawn) 30.6%
Cc1cccc(/C(N)=N/OC(=O)Cc2cccs2)c1 2.9%
Cn1c(=O)c2c(nc(Oc3ccc(-c4ccccc4)cc3)n2C)n(C)c1=O 12.2%
COc1ccc(C(=O)Oc2c(OC)cc(C(=S)N3CCOCC3)cc2OC)cc1 4.31%
Cc1cc(Br)ccc1OCCCCN1CCC(C)CC1 9.17%
Cc1ccc(OCCCCN2CCC(C)CC2)c(Br)c1 17%
C[C@@H]1CN([C@@H](C)CO)C(=O)CCCn2nncc2CO[C@@H]1CN(C)S(C)(=O)=O 12%
COCc1ccc(C(=O)N2CCCCC2C(=O)Nc2ccc(-n3nc(C)cc3C)cc2)o1 (stereo not drawn) 7.88%
O=C(NCCCNC(=O)c1ccco1)c1ccc(Cl)c(Cl)c1 0%
CC1(C)CC(=O)C(C=Nc2ccccc2)=C(O)C1 2.7%
O=C1CC(c2ccccc2)CC(O)=C1C=Nc1ccc(Cl)cc1 (stereo not drawn) 2.18%
COc1ccc(N=CC2=C(O)CCCC2=O)cc1 13.3%
CC1(C)CC(=O)C(C=Nc2ccncc2)=C(O)C1 6.33%
COc1ccc(N=CC2=C(O)CC(C)(C)CC2=O)cc1 9.7%
O=C1CCCC(O)=C1C=Nc1cccc(C(F)(F)F)c1 11.5%
O=C1CC(c2ccccc2)CC(O)=C1C=Nc1ccccc1O (stereo not drawn) 4.93%
CCOc1ccc(N=CC2=C(O)CC(C)(C)CC2=O)cc1 6.9%
Cc1ccc(CN2CCN(/N=C/c3ccc(C)s3)CC2)c(C)c1 4.97%
COc1ccc(Nc2nnc(SCC(=O)NC3CCS(=O)(=O)C3)s2)cc1 (stereo not drawn) 4.04%
O=C(CN1C(=O)NC2(CCCCCC2)C1=O)N1CCN(S(=O)(=O)c2ccccc2)CC1 0.28%
CC(=O)NC1C(=O)N(CC(C)C)c2ccccc21 (stereo not drawn) 4.92%
CCCc1ccc2c(N)c(C#N)sc2n1 1.65%
Cc1ccccc1C(=O)N(CC(=O)Nc1sc(C)c(C)c1C(N)=O)C1CCCC1 -20.9%
CCOc1ccc(NC(=O)N(CCC(C)C)C2CCN(C(C)=O)CC2)cc1 4.34%
Nc1ccc2c3c(cccc13)C(=O)N(c1ccccc1)C2=O 5.87%
CCN1C(=O)c2cccc3c(N)ccc(c23)C1=O 7.37%
Cc1ncoc1C(=O)N1CCCC(C(=O)Nc2cccc(-c3ccc(F)cc3)c2)C1 (stereo not drawn) -3.84%
CCCc1cc(C(=O)OC)c2ccccc2n1 5.2%
O=C(COC(=O)C1CCC(=O)N1)Nc1ccc(Br)cc1 (stereo not drawn) 15.9%
Cc1cc(C)cc(NC(=O)C(NCC2CCCO2)c2ccccc2)c1 (stereo not drawn) 20.5%
COc1ccc(CCNC(C(=O)Nc2cc(C)cc(C)c2)c2ccccc2)cc1 (stereo not drawn) 2.32%
CCC1(C)CC(CCN(Cc2ccco2)C(C)=O)(c2ccccc2)CCO1 (stereo not drawn) 6.02%
CCOC(=O)N1CCC(N2C(=O)c3ccc(C(=O)NCc4ccc(F)cc4)cc3C2=O)CC1 -5.85%
CC(=O)c1c(C)[nH]c(C(=O)OCC(=O)Nc2ccc3[nH]c(=O)[nH]c3c2)c1C 9.39%
O=S(=O)(Cc1ccccc1)Nc1ccc(F)cc1 8.87%
CC1=Nc2cc(C(=O)O)ccc2Sc2ccc(C)cc21 -10.1%
CCOC(=O)N1CCC(NC(=O)c2ccc3c(c2)N=C(C)c2ccccc2S3)CC1 4.04%
CC1=Nc2cc(C(=O)NCCCOC(C)C)ccc2Sc2ccc(C)cc21 7.38%
CCC1=Nc2cc(C(=O)O)ccc2Sc2ccccc21 -0.29%
Cc1cccc(N(C(=O)CNC(=O)c2ccco2)C(C(=O)NC2CCCC2)c2cccnc2)c1C (stereo not drawn) 5.36%
Cc1ccccc1OCC1Cn2c(nc3c2c(=O)[nH]c(=O)n3C)O1 (stereo not drawn) 2.68%
COC(=O)/C(N=Nc1c(C)n(C)n(-c2ccccc2)c1=O)=C(\C)O 6.21%
CC(=O)/C(N=Nc1c(C)n(C)n(-c2ccccc2)c1=O)=C(\C)O 0.69%
Cc1c(O)c(=O)n(-c2ccccc2)n1C 2.13%
Cc1c(N2C(=O)/C(=C/c3ccc(N(C)C)cc3)N(C)C2=S)c(=O)n(-c2ccccc2)n1C 27.2%
Cc1c(NC(=S)N/N=C/c2cccc(O)c2)c(=O)n(-c2ccccc2)n1C 12.8%
Cc1c(NC(=S)N/N=C/c2ccc(Br)cc2)c(=O)n(-c2ccccc2)n1C 9.41%
CN1C(=S)N(c2cccnc2)C(=O)/C1=C\c1ccc(N(C)C)cc1 12.2%
Cc1c(N=Cc2cc3c(cc2Cl)OCO3)c(=O)n(-c2ccccc2)n1C 4.04%
O=C(Nc1cccc(-c2cccc(F)c2)c1)C1CCN(Cc2ccco2)CC1 7.74%
O=C(NCCN1C(=O)S/C(=C\c2ccccc2F)C1=O)C1CCCN1C(=O)c1cccs1 (stereo not drawn) -14.1%
Cc1ccccc1OCC(=O)N/N=C/c1cn(Cc2ccccc2)c2ccccc12 3.64%
Cc1ccc2nc(-c3ccc(N4C(=N)SC5CS(=O)(=O)CC54)cc3)sc2c1 (stereo not drawn) 9.19%
CCOc1ccc(C(=O)N2CCC(C(=O)c3ccc4c(c3)OCCO4)CC2)cc1 -2.21%
COc1ccc(/C=C2\CCCC(C(=O)C(F)(F)F)=C2O)cc1 4.33%
Cc1ccc(S(=O)(=O)Nc2ccc(S(=O)(=O)N3CCOCC3)cc2)cc1 0.84%
CC1CCc2sc(C(=O)NCCCn3ccnc3)cc2C1 (stereo not drawn) 5.91%
